PubChem BioAssay (Tox21)
Several values for one entry are separate records, joined by “and”; a condition that tells them apart may be missing. Identical values can stand only once. Inconclusive results are not listed. A number with no mark means an inactive call. Activity calls are given as the source filed them. Calls follow the shape of the dose curve; as a rule, active = well fitted curve in the direction sought with a large enough effect in the repeat runs; inconclusive = weak or mixed curves; inactive = no such curve, though single readings can be large; an effect the other way counts as inactive or inconclusive.
% is scaled to controls: 0 for no effect and ±100 for the full control effect; potency is read from the fitted curve at half-maximal effect.

Target: Androgen receptor (Homo sapiens) (UniProt P10275)
Sequence (P10275 whole entry, looked up): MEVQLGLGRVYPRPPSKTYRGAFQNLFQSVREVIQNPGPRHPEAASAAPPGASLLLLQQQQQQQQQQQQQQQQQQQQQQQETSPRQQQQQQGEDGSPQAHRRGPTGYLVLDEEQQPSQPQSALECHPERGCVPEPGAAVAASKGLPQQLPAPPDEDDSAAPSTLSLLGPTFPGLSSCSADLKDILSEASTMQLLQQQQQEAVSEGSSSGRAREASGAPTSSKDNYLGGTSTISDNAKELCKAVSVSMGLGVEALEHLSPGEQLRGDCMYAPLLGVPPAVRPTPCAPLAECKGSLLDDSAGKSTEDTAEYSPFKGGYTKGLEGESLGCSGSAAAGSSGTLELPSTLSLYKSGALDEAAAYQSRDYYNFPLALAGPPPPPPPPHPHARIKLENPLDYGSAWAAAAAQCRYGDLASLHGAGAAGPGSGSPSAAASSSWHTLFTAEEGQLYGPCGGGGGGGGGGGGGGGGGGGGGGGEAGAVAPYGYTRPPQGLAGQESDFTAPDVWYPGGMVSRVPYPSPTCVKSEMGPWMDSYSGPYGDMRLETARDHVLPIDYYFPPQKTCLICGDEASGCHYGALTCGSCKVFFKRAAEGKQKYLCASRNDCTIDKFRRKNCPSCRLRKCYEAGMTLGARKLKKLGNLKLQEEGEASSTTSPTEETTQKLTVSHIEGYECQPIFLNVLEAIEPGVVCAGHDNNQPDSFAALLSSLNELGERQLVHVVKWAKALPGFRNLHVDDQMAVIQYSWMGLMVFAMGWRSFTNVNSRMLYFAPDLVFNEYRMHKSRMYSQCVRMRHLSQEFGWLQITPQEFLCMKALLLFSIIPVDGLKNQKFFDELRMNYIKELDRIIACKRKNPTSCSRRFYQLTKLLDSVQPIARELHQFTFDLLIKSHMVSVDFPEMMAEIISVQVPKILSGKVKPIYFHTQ
Assay: qHTS assay to identify small molecule antagonists of the androgen receptor (AR) signaling pathway using the MDA cell line (AID 743042; also: nearly all actives have a fitted effect of over 55% in size)
Details: MDA-kb2 AR-luc, MMTV luciferase, R1881 antagonist, 16 h; series mostly up to 70.3 µM; activity change, negative = inhibition: at the top concentration
How it was run: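 MDA-kb2 breast carcinoma cells carrying MMTV-luciferase (AR/GR responsive) were co-treated with compounds and the agonist R1881 for 16 h at 37C. Inhibition read as ONE-Glo luminescence; CellTiter-Fluor fluorescence measured in parallel for cytotoxicity.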
With `CCN1CCN(c2cc(-c3ccc(F)cc3)c3c(n2)CCCCCC3)CC1` the “activity change, negative = inhibition” value was 5.93%.
In the case of `C=C1C(C)(C)[C@@]2(Cl)C(Cl)[C@]1(Cl)C(Cl)(Cl)C2(Cl)Cl` (some centres undefined), the “activity change, negative = inhibition” value is reported as -5.74%.
For `O=C(Oc1ccccc1)c1cccc(C(=O)Oc2ccccc2)c1`, the “activity change, negative = inhibition” value was 52.8% [at 95 µM].
With `NC(=O)c1ccccc1N` the “activity change, negative = inhibition” value was 5.98% [at 95 µM].
For `C=CC(C)(CCC=C(C)C)OC(=O)/C=C/c1ccccc1` (centres undefined), the “activity change, negative = inhibition” value was -5.92%.
For `O=C1c2c(O)ccc(O)c2C(=O)c2c(NCCNCCO)ccc(NCCNCCO)c21`, the Potency was 5.07 µM (active).
In the case of `CCN=c1cc2oc3cc(NCC)c(C)cc3c(-c3ccccc3C(=O)OCC)c-2cc1C`, the Potency is reported as 108 nM (active) and 96.9 nM (active).
With `O=C(NO)c1ccccc1` the “activity change, negative = inhibition” value was 38.8%.
In the case of `O=C1OC(OC(=O)c2cccnc2Nc2cccc(C(F)(F)F)c2)c2ccccc21` (centres undefined), the “activity change, negative = inhibition” value is reported as 1.44%.

System: not listed separately
Assay: qHTS assay to identify small molecule antagonists of the thyroid receptor (TR) signaling pathway - cell viability counter screen (AID 743064); also: nearly all actives have a fitted effect of over 50% in size
Details: GH3.TRE-Luc viability, CellTiter-Fluor, 24 h; series mostly up to 70.3 µM; activity change, negative = cytotoxic: at the top concentration
How it was run: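 GH3.TRE-Luc rat pituitary cells carrying a TRE-luciferase reporter were treated with compound plus 1 nM T3 (final) for 23.5 h at 37 °C. Viability was then read in the same wells by CellTiter-Fluor fluorescence after a further 30 min.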
In the case of `Cc1oc(-c2ccccc2)nc1CCOc1ccc(C[C@H](Nc2ccccc2C(=O)c2ccccc2)C(=O)O)cc1`, the Potency is reported as 27.3 µM (active).
For `CCN1CCN(c2cc(-c3ccc(F)cc3)c3c(n2)CCCCCC3)CC1`, the Potency was 13.3 µM (active).
For `C=C(C)C(=O)OCCC[Si](Cl)(Cl)Cl`, the “activity change, negative = cytotoxic” value was 4.12% [at 95 µM].
With `CN(C)c1ccc(N=Nc2ccccc2C(=O)O)cc1` the Potency was 15.4 µM (active).
In the case of `CC(=O)Oc1ccc(C2(c3ccc(OC(C)=O)cc3)C(=O)Nc3ccccc32)cc1`, the Potency is reported as “inactive”.
In the case of `CCOC(=O)N1CCC(=C2c3ccc(Cl)cc3CCc3cccnc32)CC1`, the Potency is reported as 26.6 µM (active) and 27.3 µM (active).
In the case of `N#CSCSc1nc2ccccc2s1`, the Potency is reported as 1.54 µM (active).
In the case of `CCN(CC)CCNc1ccc(CO)c2sc3ccccc3c(=O)c12`, the Potency is reported as 4.73 µM (active).
In the case of `C=C1C(C)(C)[C@@]2(Cl)C(Cl)[C@]1(Cl)C(Cl)(Cl)C2(Cl)Cl` (some centres undefined), the Potency is reported as 26.8 µM (active).
For `CC1CCCNC1` (centres undefined), the “activity change, negative = cytotoxic” value was 3.87%.
With `Cc1cc(Nc2ccc(O)cc2)ccc1N` the Potency was 12.1 µM (active).
For `CC(C)(C)C1=CC(=O)C=C(C(C)(C)C)C1=O`, the “activity change, negative = cytotoxic” value was 0.868%.
In the case of `C[C@@]12C(=O)OC(=O)[C@]1(C)C1CCC2O1`, the Potency is reported as 2.27 µM (active).
For `COC(=O)CC(C)CCC=C(C)C` (centres undefined), the “activity change, negative = cytotoxic” value was 5.31%.
For `NC(=O)c1ccccc1N`, the “activity change, negative = cytotoxic” value was 19.5% [at 95 µM].
In the case of `CCCCCCCCCCOCC(O)CN` (centres undefined), the Potency is reported as 5.96 µM (active).
In the case of `C=CC(C)(CCC=C(C)C)OC(=O)/C=C/c1ccccc1` (centres undefined), the “activity change, negative = cytotoxic” value is reported as -22.2%.
With `O=C1c2c(O)ccc(O)c2C(=O)c2c(NCCNCCO)ccc(NCCNCCO)c21` the Potency was 0.569 µM (active).
With `CCN=c1cc2oc3cc(NCC)c(C)cc3c(-c3ccccc3C(=O)OCC)c-2cc1C` the Potency was 1.08 µM (active) and 1.22 µM (active).
In the case of `C/C=C/C(=O)Oc1c(CCCCCC(C)C)cc([N+](=O)[O-])cc1[N+](=O)[O-]`, the Potency is reported as 12.2 µM (active).
In the case of `O=C(NO)c1ccccc1`, the Potency is reported as 26 µM (active).
For `CN1[C@@H]2CC[C@@H]1CC(OC(=O)C(CO)c1ccccc1)C2` (some centres undefined), the “activity change, negative = cytotoxic” value was 11.4%.
With `CCCCCCCC/C=C\CCCCCCCC(=O)N(C)CC(=O)O` the Potency was 30.6 µM (active).
With `CCCCCCCC/C=C/CCCOC(C)=O` the “activity change, negative = cytotoxic” value was -1.11%.
For `O=C1NC2CCCCN2C12CCN(CCCN1c3ccccc3CCc3ccc(Cl)cc31)CC2` (centres undefined), the Potency was 6.68 µM (active).
